PubChem BioAssay AID1626 (SRMLSC, 2009)
About 2,000 (0.91%) of roughly 220,000 compounds were called active. About 2% were inconclusive and are not listed. No stated cut-off is given here; in the data, inconclusive means inhibition above about 80% without an active follow-up result; inactive means below that; test concentration not stated here. Not all results are given here. Measured potencies and affinities stand elsewhere.

Assay: M. tuberculosis H37Rv growth inhibitors, H37Rv strain (AID 1626);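 further: bacteria incubated seven days before Alamar blue readout; 0% = bacteria only wells and 100% = bacteria with antibiotic wells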
Conditions: hits give high values, concentration not given here

| Compound | inhibition |
| --- | --- |
| COc1cc(C(C(=O)NC(C)(C)C)N(Cc2ccc3c(c2)OCO3)C(=O)c2cnccn2)cc(OC)c1OC (configuration not stated) | -6.38% (inactive) |
| CCOC(=O)C[C@H]1c2ccccc2S(=O)(=O)N1c1cccc(OC)c1 | -8.13% (inactive) |
| CC(=O)Nc1sc2c(c1CN1CCN(C)CC1)CCCC2 | -1.53% (inactive) |
| CC(=O)Nc1sc2c(c1CN1CCCC1)CCCC2 | -3.09% (inactive) |
| COc1cccc(C(=O)Nc2ccc(NC(C)=O)cc2)c1 | -16.8% (inactive) |
| CC1CCCN(C(=O)Cn2cnc3c2c(=O)n(C)c(=O)n3C)C1 (configuration not stated) | 10.5% (inactive) |
| CC1Cc2ccccc2N1C(=O)COC(=O)c1ccc(O)cc1 (configuration not stated) | 2.09% (inactive) |
| CC1Cc2ccccc2N1C(=O)COC(=O)CNC(=O)c1ccc(Br)o1 (configuration not stated) | -10.5% (inactive) |
| Cc1cc(C(=O)OCC(=O)N2c3ccccc3CC2C)c(C)o1 (configuration not stated) | 7.82% (inactive) |
| CC1Cc2ccccc2N1C(=O)COC(=O)c1cccnc1Cl (configuration not stated) | 3.35% (inactive) |
| O=C(OCC(=O)N1CCc2ccccc21)c1cccnc1 | -5.16% (inactive) |
| O=C(OCC(=O)N1CCCc2ccccc21)c1ccc(Cl)nc1 | 60.1% (inactive) |
| NC(=O)CC[C@@H]1NC(=O)[C@@H]2CCCN2C(=O)c2cc([N+](=O)[O-])cc(I)c2NCCCC[C@@H](C(=O)NC(CC(=O)O)C(N)=O)NC1=O (some centres not stated) | 0.47% (inactive) |
| Cc1ccc(NC(=O)CSc2nnc(-c3n[nH]c4ccccc34)n2-c2ccccc2)c(C)c1 | 14.9% (inactive) |
| COc1ccc(Cl)cc1Nc1nc(C)cc(C)c1C(N)=O | -2.67% (inactive) |
| Cc1cc2c(sc3ccccc32)c(C)n1 | 5.03% (inactive) |
| CN1C(=O)C(=Cc2ccc(N3CCOCC3)o2)C(=O)N(C)C1=O | 5.8% (inactive) |
| O=Cc1ccc(N2CCCC2)o1 | 46.4% (inactive) |
| O=C(Nc1cccc2ncccc12)C12CC3CC(CC(C3)C1)C2 | -10% (inactive) |
| Cc1ccccc1OCc1nnc(SCC(=O)NCc2ccccc2)n1C | 2.63% (inactive) |
| Cc1ccccc1C(=O)NC1CCN(CC(=O)NCc2cccs2)CC1 | 2.61% (inactive) |
| Cc1ccc(N/C=C/C(=O)c2sc(-c3ccccc3)nc2C)cc1 | 3.94% (inactive) |
| COc1ccc(/C=C/C(=O)c2sc(-c3ccccc3)nc2C)cc1 | 6.03% (inactive) |
| COc1cc(S(=O)(=O)N2CCCCC2)ccc1NC(=O)Cc1ccccc1 | -1.81% (inactive) |
| Cc1ccc(CNC(=O)COC(=O)c2cnc(C)cn2)cc1 | 0.26% (inactive) |
| COC1=C(Nc2ccc(OC)cc2)C(=O)c2ccccc2C1=O | 8.34% (inactive) |
| COC1=C(Nc2ccccc2)C(=O)c2ccccc2C1=O | 13.5% (inactive) |
